Bioassay records: PubChem BioAssay, several laboratories
Most compounds without a hit are left out; they make up all but 2.2% or so of the library.
CHO-K1 Ca antag – counter-screen for M1 antagonists: effect in parental CHO-K1 cells. ATP-induced calcium, Fluo-8 fluorescence. AID 602250. inhibition, % at 3 µM. actives 0.6% (n = 360,000);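 active means inhibition above a per-plate cutoff, the plate's mean sample inhibition plus 3 SD, cut at about 24% in these data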
NTR1 agonist – agonists of human NTR1, primary screen, imaging, U2OS cells, beta-arrestin-GFP, high content; Neurotensin receptor type 1 (Homo sapiens), P30989; NTR1-U2OS beta-arrestin-GFP spot imaging, agonist mode; AID 493036, 2011; activation, % at 20 µM; actives 0.17% (n = 330,000);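 active means activation at or above 40% of the spot to cytoplasm intensity ratio, with at least 20 cells analyzed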
Target sequence (P30989 whole entry, looked up): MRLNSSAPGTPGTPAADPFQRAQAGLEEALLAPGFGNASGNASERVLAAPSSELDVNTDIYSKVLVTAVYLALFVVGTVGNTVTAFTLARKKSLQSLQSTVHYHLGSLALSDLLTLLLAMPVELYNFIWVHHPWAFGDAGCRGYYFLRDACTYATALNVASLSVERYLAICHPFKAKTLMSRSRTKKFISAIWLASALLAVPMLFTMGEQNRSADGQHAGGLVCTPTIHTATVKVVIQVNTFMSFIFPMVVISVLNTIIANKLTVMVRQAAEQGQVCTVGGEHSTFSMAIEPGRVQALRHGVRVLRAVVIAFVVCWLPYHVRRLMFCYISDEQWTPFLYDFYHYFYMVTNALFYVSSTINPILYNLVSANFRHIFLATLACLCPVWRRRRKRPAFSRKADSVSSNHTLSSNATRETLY
TMEM16A inh – TMEM16A chloride channel inhibitors, primary screen, cell-based, HTS; HEK293 TMEM16A/YFP iodide influx fluorescence, ionomycin; actives 1.2% (n = 310,000); Anoctamin-1 (Mus musculus), Q8BHY3; normalized B-score (activity score, 25-100; higher = stronger inhibition) at 10 µM;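 active means ratio plate-corrected score three or more library SD toward inhibition, starting fluorescence score within five deviations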;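 further: score derived from kinetic fluorescence span divided by baseline fluorescence per well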
CHO-K1 Ca PAM – nonselective calcium activators in parental CHO-K1 cells, primary screen, counter-screen for M1 PAM project, cell-based, Fluo-8 calcium fluorescence, full deck, 1536-well; ATP EC20; 0% at ATP EC20, 100% at ATP max; AID 602247, 2012; activation, % at 3 µM; actives 0.02% (n = 360,000);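 active means activation above the run cutoff, the mean activation of all test compounds plus 3 SD, cut at about 40% in these data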;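 further: peak over basal fluorescence ratio in a 140 s read after ATP addition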
CHO-K1 Ca ag – counter-screen for M1 agonists: effect in parental CHO-K1 cells | activation, % at 3 µM | actives 0.48% (n = 360,000) | Fluo-8 calcium fluorescence; scaled to maximal ATP response, vehicle zero | AID 602248, 2012; in the data active means activation above about 15%;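 further: untransfected CHO-K1 host cells lacking M1 receptor as counterscreen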
TMEM16A act – TMEM16A chloride channel activators or potentiators, primary screen, cell-based, HTS | Anoctamin-1 (Mus musculus), Q8BHY3 | HEK293 TMEM16A/YFP-H148Q/I152L, iodide quench fluorescence; stronger effect = lower value | B-score at 10 µM | actives 0.3% (n = 340,000) | AID 623877, 2012;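 active means fluorescence-ratio B-score plate-corrected deviation score at least 3 library SD below zero, with starting fluorescence score within 5 deviations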;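 further: channel opened by trigger with iodide after compound preincubation; score built on the fluorescence ratio of max minus min over baseline; more negative score means more quench and so TMEM16A activation or potentiation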
Hits are given with their value; - = inactive; . = no result given; ! = a repeat was not active.

SMILES | CHO-K1 Ca antag | NTR1 agonist | TMEM16A inh | CHO-K1 Ca PAM | CHO-K1 Ca ag | TMEM16A act
COc1ccc(C(c2nnnn2C(C)(C)C)N2CCC3(CC2)C(=O)NCN3c2ccccc2)cc1 (stereo not drawn) | - | . | . | - | - | .
O=c1[nH]c(=O)n(CCC2=CCCCC2)c(O)c1/C=N/N1CCOCC1 | 24.7 | - | - | - | - | -
CC1CCN(C(=O)C(C)Cl)CC1 (stereo not drawn) | - | - | - | - | 16.4 | -
Clc1cccc(N2Cc3cc(-c4ccccc4)ccc3-n3nncc3C2)c1 | - | . | . | - | - | .
CSCCC(c1nnnn1C(C)(C)C)N1CCC2(CC1)C(=O)NCN2c1ccccc1 (stereo not drawn) | - | . | . | - | - | .
CN(C)c1ccc(C=C(C#N)C#N)cc1 | - | - | - | - | - | -
Cc1cc(=O)oc2cc(OCC(=O)N3C[C@H]4C[C@@H](C3)c3cccc(=O)n3C4)c(Cl)cc12 | - | - | - | - | - | -
CC(C)Oc1cccc(C(=O)C2CCCN(Cc3ccon3)C2)c1 (stereo not drawn) | - | - | - | - | 19.4 | -
O=C(c1ccc(Cl)cc1)C1CCCN(Cc2ccc3c(c2)OCCO3)C1 (stereo not drawn) | - | - | - | - | - | -
O=c1[nH]c2ccccc2n1C1CCN(C(CCc2ccccc2)c2nnnn2C2CCCC2)CC1 (stereo not drawn) | - | . | . | - | - | .
CCCCNS(=O)(=O)c1ccc(OCC(=O)N2CCN(Cc3ccc4c(c3)OCO4)CC2)cc1 | - | - | - | - | - | -4.72
Cc1ccccc1-c1ccc2c(c1)C1c3c(-c4ccccc4)nnn3-c3ccccc3C(=O)N1CC2 (stereo not drawn) | - | . | . | - | - | .
CN1CCc2c(C#N)c(Cl)nc(Cl)c2C1 | 32.0 | - | - | - | - | -
CCC1(CC)C(=O)NC(=O)N(CCc2ccccn2)C1=O | - | . | . | - | - | -
COc1ccc2[nH]c(C)c(CCNCc3cc(OC)c(OC)c(OC)c3)c2c1 | - | - | - | - | - | -
C[N+](C)(C)CC#CCN1CCCC1=O | - | - | - | - | - | -7.93
CCOC(=O)CC(SP1(=S)OCC2(CC=CCC2)CO1)C(=O)OCC (stereo not drawn) | - | . | . | - | - | -
O=c1[nH]c(=O)n(Cc2ccccc2)c(O)c1C=NCCCn1ccnc1 | - | - | - | - | - | -
O=C(c1ccc(Cl)cc1)C1CCCN(Cc2ccc3ncccc3c2)C1 (stereo not drawn) | - | - | 25 | - | - | -
CCCCCc1nc2c(c(=O)c3ccccc3n2C)c(=O)n1C1CCCCCC1 | - | - | - | - | 20.9 | -11.1
O=c1[nH]c(=S)n(CCC2=CCCCC2)c(O)c1/C=N/N1CCOCC1 | - | - | - | - | - | -
O=[N+]([O-])c1ccc(N2CCOCC2)c2c1no[n+]2[O-] | - | . | . | - | - | .
O=c1[nH]c(=O)n(CCc2ccccc2)c(O)c1C=NCCCn1ccnc1 | 61.9 | - | - | - | - | -
Cc1cc(=O)oc2cc(OCC(=O)N3CCN(C(C)c4ccccc4)CC3)c(Cl)cc12 (stereo not drawn) | - | - | . | - | - | -41.9
CN(C)[C@@H]1C(=O)C(C(N)=O)=C(O)[C@@]2(O)C(=O)C3=C(O)c4c(O)cccc4[C@@](C)(O)C3[C@H](O)C12 (stereo partly drawn) | 27.5! | - | - | - | - | -
SMILES | CHO-K1 Ca antag | NTR1 agonist | TMEM16A inh | CHO-K1 Ca PAM | CHO-K1 Ca ag | TMEM16A act
O=C(C1CCCCC1)N1Cc2ccccc2-n2nncc2C1 | - | . | . | - | - | .
CCCCn1nnnc1C(c1cccc2ccccc12)N1CCC2(CC1)C(=O)NCN2c1ccccc1 (stereo not drawn) | 30.1 | . | . | - | - | .
CC(C)(C)c1cc(C=C(C#N)C#N)cc(C(C)(C)C)c1O | 31.3 | - | 100 | - | - | -
CCCCCc1nc2ccccc2c(=O)n1-c1ccccc1[N+](=O)[O-] | - | - | - | - | - | -
CN1CN(c2ccccc2)C2(CCN(CCCSc3ccccc3NC(=O)/C=C/c3ccccc3)CC2)C1=O | 35.4 | . | . | - | 61.9 | -
O=C1NCN(c2ccccc2)C12CCN(C(c1cccc3ccccc13)c1nnnn1Cc1ccccc1)CC2 (stereo not drawn) | - | . | . | - | - | .
CN(C)C1C(=O)C(C(N)=O)=C(O)C2(O)C(=O)C3=C(O)c4c(O)cccc4C(C)(O)C3CC12 (stereo not drawn) | 27.7 | . | - | - | - | -
COC1=CC(=O)OC(/C=C/c2ccccc2)C1 (stereo not drawn) | 45.6 | - | - | - | - | -
CN1CCc2c(c(N3CCCCC3)nc3n[nH]c(N)c23)C1 | - | - | - | - | - | -
CC[C@H](C)[C@@H]1O[C@@]2(C=CC1C)CC1C[C@@H](CC=C(C)C(O[C@H]3CC(OC)C(O[C@H]4CC(OC)C(O)C(C)O4)C(C)O3)C(C)C=CC=C3CO[C@@H]4C(O)C(C)=C[C@@H](C(=O)O1)[C@]34O)O2 (stereo partly drawn) | . | - | 25 | . | . | .
C/C=C(\C)C(=O)OC1C(C)=C2C(C1OC(=O)CCCCC)C(C)(OC(C)=O)CC(OC(=O)CCC)C1(O)C2OC(=O)C1(C)O (stereo not drawn) | . | - | 100 | . | . | .
CCCC(C)C1C(C#N)=C(N)Oc2c1c(=O)oc1ccccc21 (stereo not drawn) | - | - | 100 | - | - | -
Cn1ncnc2c(=O)n(C)c(=O)nc1-2 | - | - | 25 | - | - | -
O=C(Cn1ncc2c3ccccc3n(Cc3ccccc3F)c2c1=O)N1CCC2(CC1)OCCO2 | - | - | - | - | - | -20.6
O=C1NC(=O)C(=Cc2ccc(OCC(=O)N3CCOCC3)cc2)C(=O)N1 | 29.1 | - | - | - | - | -
CN(C)[C@@H]1C(=O)C(C(N)=O)=C(O)[C@@]2(O)C(=O)C3=C(O)c4c(O)cccc4[C@@](C)(O)[C@H]3C[C@@H]12 | . | - | - | . | . | .
CN(Cc1cccc(-c2ccncc2)c1)C(=O)Oc1ccc([N+](=O)[O-])cc1 | - | . | . | - | - | .
O=C(COc1ccc(S(=O)(=O)N2CCOCC2)cc1)N1CCN(Cc2ccc3c(c2)OCO3)CC1 | - | - | - | - | - | -
O=C(Nc1cccc(Cl)c1)OC1CN2CCC1CC2 (stereo not drawn) | 44.9 | - | - | - | 16.5 | -
CC(C)C[C@@H]1COc2cccc(N3CCN(C)CC3)c2S(=O)(=O)N1 | - | . | . | - | - | .
O=c1[nH]c2ccccc2n1C1CCN(C(c2cc3ccccc3o2)c2nnnn2Cc2ccccc2)CC1 (stereo not drawn) | - | . | . | - | - | .
O=C1NCN(c2ccccc2)C12CCN(C(c1nnnn1-c1ccc3c(c1)OCCO3)C1CC1)CC2 (stereo not drawn) | - | . | . | - | - | .
